Legend:
Conditions in all cases: concentration: 1 μM, replicates: in singlicate; n = 1
[1] = tested on: LYN
[2] = tested on: T1, LZK
T1 construct: gene MAP3K13

[3] = tested on: MAK
[4] = tested on: MAP3K15
[5] = tested on: MAP3K1
[6] = tested on: MAP3K2
[7] = tested on: MAP3K3
[8] = tested on: MAP3K4
[9] = tested on: MAP4K2
[10] = tested on: MAP4K3
[11] = tested on: MAP4K4
[12] = tested on: MAP4K5
[13] = tested on: MAPKAPK2
[14] = tested on: MAPKAPK5
[15] = tested on: MARK1
[16] = tested on: MARK2
[17] = tested on: MARK3
[18] = tested on: MARK4
[19] = tested on: MAST1
[20] = tested on: T2, MEK1
T2 construct: gene MAP2K1
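Further: KINOMEscan kinase panel screen.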

Compound	%Inh [1] [%]	%Inh [2] [%]	%Inh [3] [%]	%Inh [4] [%]	%Inh [5] [%]	%Inh [6] [%]	%Inh [7] [%]	%Inh [8] [%]	%Inh [9] [%]	%Inh [10] [%]	%Inh [11] [%]	%Inh [12] [%]	%Inh [13] [%]	%Inh [14] [%]	%Inh [15] [%]	%Inh [16] [%]	%Inh [17] [%]	%Inh [18] [%]	%Inh [19] [%]	%Inh [20] [%]
Cl.c1ccc(-c2n[nH]cc2-c2ccnc(-c3ccc(CN4CCOCC4)cc3)c2)nc1 [GW776245]	6	0	0	0	0	18	17	9	0	0	0	0	13	0	0	6	1	28	0	14
Cc1cc(N2Cc3ccccc3C2)nc(Nc2ccc(S(=O)(=O)N3CCOCC3)cc2)n1.Cl [GSK1669917]	0	0	14	0	0	0	0	2	0	0	0	0	4	0	0	0	12	0	0	0
COc1ccc(Nc2nccc(NCCNC(=O)Nc3ccccc3F)n2)cc1 [GSK1379901]	0	7	19	0	1	5	0	52	0	0	0	0	25	0	0	0	0	11	0	0
COc1cc2ncnc(Nc3ccc4nc(-c5ccccc5)[nH]c4c3)c2cc1OC.Cl [GW282450]	0	0	0	0	19	8	0	9	0	3	0	0	24	0	0	0	0	0	0	0
O=C(Nc1ccc2c(c1)OCO2)NC1CCN(c2ccnc(Nc3ccc(F)cc3)n2)C1 (stereo not drawn) [GSK1379724]	0	0	0	0	11	6	0	40	0	0	8	0	5	0	0	0	0	0	0	0
Cc1csc(-c2nc(Nc3ccncc3)c3ccccc3n2)n1 [GW869640]	0	20	2	35	35	38	1	2	34	0	14	0	0	3	25	13	0	38	60	13
Nc1ncnc2[nH]c(-c3ccccc3)nc12 [AH5015]	7	0	0	0	16	0	0	0	0	0	4	0	12	0	0	0	0	0	0	0
Cc1cc(NCC(c2ccccc2)c2ccccc2)nc(NCc2ccc(C(F)(F)F)cc2)n1 [GW497681]	0	11	17	0	0	0	0	22	0	0	0	0	0	0	0	0	0	0	0	0
COc1ccc(CNC(=O)NC2CCN(c3ccnc(Nc4cc(OC)c(OC)c(OC)c4)n3)C2)cc1 (stereo not drawn) [GSK1379748]	0	43	17	0	0	0	0	2	5	0	0	0	0	0	0	0	0	0	13	0
CC1=C(C(=O)Nc2cc3cn[nH]c3cc2F)C(c2ccc(C(F)(F)F)cc2)CC(=O)N1 (stereo not drawn) [GSK429286]	0	0	0	16	30	3	0	0	0	0	59	75	21	0	0	0	0	0	0	0
O=C(O)COc1ncnc2cc(-c3ccc4[nH]ncc4c3)sc12	0	39	2	53	22	13	9	4	1	0	0	6	0	9	8	20	0	14	0	5
Cn1ccc2ncnc(Oc3ccc(Nc4nc5ccccc5[nH]4)cc3)c21	0	0	5	0	0	0	0	0	0	9	0	0	0	0	0	9	0	13	0	0
Cl.NC(=O)c1cccc(Nc2nccc(Nc3ccc(Oc4cccc(Cl)c4)c(Cl)c3)n2)c1 [GW659008]	29	19	9	0	3	0	0	33	0	0	18	33	8	0	13	0	0	24	5	0
COc1ccccc1CNC(=O)c1cc(C(=O)c2ccccc2C)c[nH]1 [GSK364507]	0	0	7	3	6	15	0	32	0	0	6	0	26	0	89	0	0	50	0	0
COc1ccc(Nc2nccc(-c3cccc(NC(=O)c4cc5cc(F)ccc5[nH]4)c3)n2)cc1 [GSK1229782]	0	33	36	0	5	38	0	21	0	0	22	7	0	0	9	19	0	21	20	0
COc1cc2nccc(Nc3ccc(NC(=O)c4ccc(C)cc4)c(O)c3)c2cc1OC.Cl [GW440132]	28	0	13	13	10	9	0	2	0	8	0	3	8	0	0	0	0	14	0	8
Cc1ccc(C(=O)Nc2ccc(Nc3ccnc4cc(-c5ccccn5)ccc34)cc2O)cc1.Cl [GW440146]	44	10	25	21	3	0	0	25	0	0	0	70	18	0	0	0	2	4	0	0
Fc1cccc(COc2nnc(-c3ccc4c(c3)CCO4)o2)c1	6	14	0	17	17	0	0	0	0	2	0	0	0	11	14	24	0	24	21	5
CCn1c(-c2cccnc2O)nc2cnccc21 [SB-736715]	0	11	13	0	0	0	0	0	0	0	0	0	16	0	0	15	0	0	13	0
Cc1cccc(-c2nc(-c3ccc(S(C)(=O)=O)cc3)sc2-c2ccnc(NCCc3ccccc3)c2)c1	5	2	0	10	0	0	0	16	15	0	0	0	0	0	0	11	0	0	0	0
CS(=O)(=O)c1ccc(-c2c(-c3ncn[nH]3)sc(N3CCOCC3)c2C#N)cc1	0	0	36	0	26	6	27	2	0	0	0	0	0	0	26	10	0	24	21	2
